# High-throughput results from PubChem BioAssay.
# Only some compounds are listed: those with a hit (about 12% of all), similar ones and a draw of the others.
# Sfp inh: Sfp phosphopantetheinyl transferase inhibition; Q9F4F7; Biochemical Sfp PPTase activity, qHTS; Potency, µM, for the others: largest response in the series, negative = inhibition, actives largely listed as inhibitors; 310,000 tested, 3.5% active; AID 1490;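 also: the enzyme is Sfp with the accession as filed and its product quenches rhodamine fluorescence; 0% = enzyme reaction without inhibitor and -100% = no enzyme wells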
#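 Buffer: 50 mM Hepes-Na pH 7.6, 10 mM MgCl2, 0.01% Nonidet P-40, 0.01% BSA. Enzyme 15 nM, pre-exposed to compound 15 min; substrates then added and fluorescence change tracked over 30 min.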
# BAZ2B inh: inhibitors of human BAZ2B bromodomain; Q9UIF8; AlphaScreen BAZ2B-H3K14Ac peptide displacement; Potency, µM (highest dose often 114 µM), without a hit: at the highest dose activity change, negative = inhibition, usual class: inhibitors; 360,000 tested, 4.4% active; also: % is scaled to controls: 0 for no effect and ±100 for the full control effect; nearly all actives have a fitted effect of over 60% in size
# Target sequence (Q9UIF8 whole entry, looked up): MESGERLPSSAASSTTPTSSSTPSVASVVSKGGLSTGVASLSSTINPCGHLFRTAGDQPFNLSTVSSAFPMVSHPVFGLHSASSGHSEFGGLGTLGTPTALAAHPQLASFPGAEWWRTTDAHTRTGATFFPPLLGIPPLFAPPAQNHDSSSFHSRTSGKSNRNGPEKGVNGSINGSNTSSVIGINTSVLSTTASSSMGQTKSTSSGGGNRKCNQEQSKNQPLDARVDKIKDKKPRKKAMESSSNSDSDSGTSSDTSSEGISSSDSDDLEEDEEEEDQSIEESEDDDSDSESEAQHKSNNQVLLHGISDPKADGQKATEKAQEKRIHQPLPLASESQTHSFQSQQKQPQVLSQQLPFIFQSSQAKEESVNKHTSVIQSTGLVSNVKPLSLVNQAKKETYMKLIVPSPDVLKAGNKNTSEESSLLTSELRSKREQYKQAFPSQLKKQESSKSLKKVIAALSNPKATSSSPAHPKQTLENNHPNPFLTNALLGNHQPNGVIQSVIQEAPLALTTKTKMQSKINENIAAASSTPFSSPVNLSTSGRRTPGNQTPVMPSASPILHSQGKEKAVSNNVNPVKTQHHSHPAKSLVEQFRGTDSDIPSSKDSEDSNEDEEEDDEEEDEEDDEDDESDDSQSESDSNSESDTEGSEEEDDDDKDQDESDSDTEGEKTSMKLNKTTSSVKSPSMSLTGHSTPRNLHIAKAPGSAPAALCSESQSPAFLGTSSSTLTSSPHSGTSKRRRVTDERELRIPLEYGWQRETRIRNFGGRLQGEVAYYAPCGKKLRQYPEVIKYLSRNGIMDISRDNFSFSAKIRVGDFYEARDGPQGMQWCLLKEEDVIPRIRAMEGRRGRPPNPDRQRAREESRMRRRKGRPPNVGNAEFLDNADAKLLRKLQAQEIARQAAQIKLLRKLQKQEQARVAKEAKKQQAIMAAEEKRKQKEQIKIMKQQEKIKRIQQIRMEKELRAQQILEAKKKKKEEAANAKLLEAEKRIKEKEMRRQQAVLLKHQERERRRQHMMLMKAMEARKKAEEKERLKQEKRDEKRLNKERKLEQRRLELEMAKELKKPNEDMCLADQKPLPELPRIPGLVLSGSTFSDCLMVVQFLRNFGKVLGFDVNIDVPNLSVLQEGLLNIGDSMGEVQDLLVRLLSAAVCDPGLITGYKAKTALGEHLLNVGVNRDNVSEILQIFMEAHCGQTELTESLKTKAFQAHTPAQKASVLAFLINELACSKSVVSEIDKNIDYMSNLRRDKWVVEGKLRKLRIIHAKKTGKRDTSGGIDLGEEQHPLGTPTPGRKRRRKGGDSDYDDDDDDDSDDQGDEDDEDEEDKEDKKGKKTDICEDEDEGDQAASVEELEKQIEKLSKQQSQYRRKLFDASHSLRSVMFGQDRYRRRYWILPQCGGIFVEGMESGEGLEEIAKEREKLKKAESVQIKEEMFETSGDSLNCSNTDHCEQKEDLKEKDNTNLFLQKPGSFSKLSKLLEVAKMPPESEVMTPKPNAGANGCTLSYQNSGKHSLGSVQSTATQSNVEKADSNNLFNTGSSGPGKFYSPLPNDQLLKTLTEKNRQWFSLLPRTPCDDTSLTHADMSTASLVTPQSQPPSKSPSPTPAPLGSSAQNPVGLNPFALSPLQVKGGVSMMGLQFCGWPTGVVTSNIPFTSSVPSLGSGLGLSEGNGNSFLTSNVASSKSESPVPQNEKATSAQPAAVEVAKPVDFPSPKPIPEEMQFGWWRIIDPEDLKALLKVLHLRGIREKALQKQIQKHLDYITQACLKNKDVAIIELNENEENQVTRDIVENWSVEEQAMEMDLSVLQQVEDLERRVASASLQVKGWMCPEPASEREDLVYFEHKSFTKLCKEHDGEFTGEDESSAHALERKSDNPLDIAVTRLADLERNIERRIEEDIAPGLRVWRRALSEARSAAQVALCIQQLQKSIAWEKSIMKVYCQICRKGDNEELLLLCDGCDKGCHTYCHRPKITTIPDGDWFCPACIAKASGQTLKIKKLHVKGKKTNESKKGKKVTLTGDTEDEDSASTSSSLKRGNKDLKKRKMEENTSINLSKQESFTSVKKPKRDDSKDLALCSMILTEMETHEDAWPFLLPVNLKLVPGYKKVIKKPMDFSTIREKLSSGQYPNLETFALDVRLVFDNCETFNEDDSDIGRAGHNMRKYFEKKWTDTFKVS
#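 Compounds, titrated to a top concentration of 110 uM, were incubated 30 min at room temperature with preformed BAZ2B/acetyl-K14 H3 peptide complex (50 nM each). Proximity signal was measured by AlphaScreen after 20 min with beads.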
# L3MBTL1 inh: blocks human L3MBTL1; Q9Y468; AlphaScreen L3MBTL1–H3K9me1 peptide binding; Potency, µM (titrated, usually from 57.1 µM), for the others: top-dose activity, negative = inhibition, actives largely listed as inhibitors; 230,000 tested, 0.66% active; also: % is scaled to controls: 0 for no effect and ±100 for the full control effect; nearly all actives have a fitted effect of over 60% in size
#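 L3MBTL1 (50 nM) pre-complexed 30 min with biotinylated H3(1-15)K9me1 peptide (75 nM), then compounds added for 30 min at room temperature; AlphaScreen streptavidin donor/nickel chelate acceptor beads (10 ug/mL final) read after 30 min dark incubation.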
# G9a block: inhibitors of human histone lysine methyltransferase G9a. Q96KQ7. G9a H3K9 monomethylation, AlphaScreen, 2 h. Potency, µM (titrated, usually from 102 µM), inactives show at the highest dose activity, negative = inhibition, most hits filed as inhibitors. 350,000 tested, 8.8% active. AID 504332; also: % is scaled to controls: 0 for no effect and ±100 for the full control effect; nearly all actives have a fitted effect of over 75% in size
#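 AlphaScreen read-out: biotin-H3K9 peptide (500 nM) methylation by 20 nM enzyme with 20 uM SAM, 2 h at room temperature after 15 min compound preincubation; anti-monomethyl H3K9 antibody plus donor/acceptor beads, 10 min dark.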
# JMJD2A Tudor inh: JMJD2A Tudor domain (human) inhibition; AlphaScreen JMJD2A-Tudor / H3K4me3 peptide binding; 390,000 tested, 4.4% active; O75164; Potency, µM (top dose mostly 114 µM), inactives show at the top dose activity change, negative = inhibition, most hits filed as inhibitors; also: % is scaled to controls: 0 for no effect and ±100 for the full control effect; nearly all actives have a fitted effect of over 50% in size
# HP1b chromo inh: HP1-beta chromodomain-methylated histone interaction inhibition | Potency, µM (series often up to 114 µM), inactives show top-dose activity change, negative = inhibition, actives largely listed as inhibitors | AID 540317 | P83916 | AlphaScreen HP1-beta / biotin-H3K9me3 peptide binding | 390,000 tested, 0.56% active; also: nearly all actives have a fitted effect of over 70% in size
#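 Compound inhibition of the preformed complex between 50 nM HP1-beta and 50 nM biotinylated H3K9me3 peptide was read by AlphaScreen. Buffer was PBS pH 7.4 with 0.01% Tween-20. Incubations ran 30 min at room temperature, with 10 ug/mL donor/acceptor beads.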
# Numbers without * were called inactive; ? = inconclusive; . = no result given; ! = repeats disagree; [ ] = remark or other dose. Calls follow the shape of the dose curve; as a rule, active = well fitted curve in the direction sought with a large enough effect; inconclusive = small, poorly fitted or top-dose-only effect, or another doubt; inactive = no such curve, though single readings can be large; an effect the other way counts as inactive or inconclusive. Potency is read from the fitted curve at half-maximal effect.
SMILES,Sfp inh,BAZ2B inh,L3MBTL1 inh,G9a block,JMJD2A Tudor inh,HP1b chromo inh
COc1ccc(CC(=O)NC(=S)NNC(=O)COc2c(C)cccc2C)cc1,2%,8%,6%,1.1µM*,16µM*,?
CN(N)N=Nc1nc2c([nH]1)c(=O)n(C)c(=O)n2C,18µM*,-18%,2%,2.2µM*,79µM*,17%
Cc1[nH]c2ccc(OC(F)(F)F)cc2c1CCNCc1cccc([N+](=O)[O-])c1,-17%,50µM*,.,50µM*,7.1µM*,?
O=C(c1ccc(CNS(=O)(=O)c2ccc(Br)cc2)cc1)N1CCC2(CC1)OCCO2,4%,-7%,-5%,7%,9%,15%
CCCCC/C=C\C/C=C\CCCCCCCC(=O)NCCCC(=O)O,30%,.,.,.,.,.
CC(C)(C)P(=O)(N1CCOCC1)N1CCOCC1,12%,2%,12%,2%,-6%,27%
Cc1ccc2[nH]c(C)c(CCNCc3ccco3)c2c1,4%,?,.,?,?,-9%[57 µM]
c1ccc(CN2CCNCC2)nc1,-5%,71µM*,.,35µM*,45µM*,10%
O=C(OCC(=O)c1ccc([N+](=O)[O-])cc1)/C(=C\c1ccc(Cl)cc1)NC(=O)c1ccccc1,11%,-18%,4%,?,-18%,16%
O=C(C[n+]1ccccc1)c1ccc(Cl)cc1,5%,-1%,.,2µM*,?,10%
COc1ccc(CNCC(=O)N2CCC3(CC2)OCCO3)cc1,-12%,35µM*,1%,22µM*,13µM*,?
CCn1nc(/C=C/c2ccccc2)nc2c(=O)n(C)c(=O)nc1-2,?,-1%,6%,.,-31%,2%
CCCCC(=O)c1c(O)c2ccccc2oc1=O,6%,-11%,0%,45µM*,?,19%
Cc1[nH]c2ccc(OC(F)(F)F)cc2c1CCNCc1ccc(Cl)cc1,-28%,50µM*,.,?,13µM*,?
Cc1cc(/C=C2\C(=O)NC(=O)N(c3ccc(Cl)cc3)C2=O)c(C)n1-c1cccc(C(=O)O)c1,-9%,-39%,.,-6%[2.33 µM],?,-3%
O=C/C=C/c1ccccc1,8%,.,-2%,22%[59 µM],-17%,28%
C[C@]12C=CC(=O)C=C1CCC1C2=CC[C@]2(C)[C@@H](C(=O)CN3CCN(c4cc(N5CCCC5)nc(N5CCCC5)n4)CC3)CC[C@@H]12 (some centres undefined),.,.,.,40µM*,.,.
CCOC(=O)c1c(-n2c(C)cc(C=C3C(=O)NC(=S)NC3=O)c2C)sc2c1CCCC2,18µM*,?,-10%,?,?,-7%
COc1ccc(C(=O)N2CCC3(CC2)OCCO3)cc1,5%,12%,-4%,.,-1%,26%
O=C(CNC(=O)c1cccs1)NCC(=O)OCC(=O)c1ccc([N+](=O)[O-])cc1,?,.,.,45µM*,-4%,-2%
COc1cc(CN2CC=C(c3ccc(F)cc3)CC2)cc(OC)c1,-1%,2%,-2%,.,6%,49%
COC(=O)c1nc(-c2ccc3c(n2)C(=O)C(N)=C(OC)C3=O)c(N)c(-c2ccc(OC)c(OC)c2O)c1C,16µM*,?,.,10µM*,-31%,-4%
COc1ccc(OC)c(C2=NOC(C(=O)N3CCC4(CC3)OCCO4)C2)c1 (centres undefined),1%,7%,0%,-2%[12.7 µM],25µM*,-1%
Cc1ccc(C(O)P(=O)(OCCC(C)C)c2ccc(N(C)C)cc2)cc1 (centres undefined),-3%,?,.,7%[2.33 µM],-23%,13%
CC(C)[C@@]1(NC(=O)[C@@H]2C[C@@H]3c4cccc5[nH]cc(c45)C[C@H]3N(C)C2)O[C@@]2(O)[C@@H]3CCCN3C(=O)[C@H](Cc3ccccc3)N2C1=O,79µM*!,40µM*,-7%,?,-31%,5%
SMILES,Sfp inh,BAZ2B inh,L3MBTL1 inh,G9a block,JMJD2A Tudor inh,HP1b chromo inh
Cc1ccccc1C(=O)NNC(=S)NC(=O)COc1ccccc1,?,?,.,0.56µM*,4.5µM*,?
CCOC(=O)c1c(-n2c(C)cc(/C=C3/C(=O)NC(=O)N(CC)C3=O)c2C)sc2c1CCCC2,.,.,.,.,-19%,26%
NS(=O)(=O)c1ccc(CNC(=O)COc2ccc3c4c(c(=O)oc3c2)CCCC4)cc1,-6%,-3%[57.1 µM],.,14%,35µM*,3%
O=C(c1ccc(CNS(=O)(=O)c2ccccc2)cc1)N1CCC2(CC1)OCCO2,-15%,?,-9%,35µM*,?,-2%
C1=CC2C3C=CC(C3)C2C1 (centres undefined),.,-6%,-9%,12%[0.501 µM],-6%,47%
COc1cc([C@@H]2c3cc4c(cc3[C@H](O)[C@H]3COC(=O)[C@@H]23)OCO4)cc(OC)c1OC,.,.,.,.,-18%,72%
COc1cc2c(cc1OC)C(C(=O)N1CCC3(CC1)OCCO3)C(c1ccccc1F)N(C)C2=O (centres undefined),-2%,3%,4%,0.79µM*,3%[57.1 µM],20%
Cc1cccc(N2CCN(C(=O)c3ccc(CNc4c(N5CCC(C)CC5)c(=O)c4=O)cc3)CC2)c1C,13%,?,.,30%[59 µM],-23%,-10%
COc1ccc(C(=O)NC(=S)NNC(=O)c2cccnc2)cc1,6%,13%,.,?,-9%,18%
CC(C)[C@@]1(NC(=O)[C@@H]2C=C3c4cccc5[nH]cc(c45)C[C@H]3N(C)C2)O[C@@]2(O)[C@@H]3CCCN3C(=O)[C@H](Cc3ccccc3)N2C1=O,?,-35%,-20%,8.9µM*,.,.
O=C(CF)NC(Nc1cccc2cccnc12)C(Cl)(Cl)Cl (centres undefined),18%,-1%,7%,-47%,-2%,17%
Cc1ccc(N2C(=O)NC(=O)/C(=C\c3cc(C)n(-c4sc5c(c4C#N)CCCC5)c3C)C2=O)cc1,40µM*,?,-16%,?,?,-14%
